What all share (experiment): yeast three-hybrid, YBZ-1, SC-Leu-His + 0.5 mM 3-AT, 4 days
Common to all, as to settings: tags: N-Gal4 AD-HA kept; label: inside an RPR1-promoter hybrid RNA with tandem MS2 sites; ssRNA

In one assay the target is PUM1 PUF domain R8-WWR (Homo sapiens, UniProt Q14671 828-1176, N1122W;Y1123W;Q1126R). The method in brief:
(§1)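 The interaction score is the log change in how often each variant appears, from input to selection. Frequencies came from PCR-amplified, Illumina-sequenced repeat regions of Pumilio-1 PUF domain libraries grown in strain YBZ-1 (LexA–MS2 coat fusion, HIS3 reporter) alongside matching RNA elements. Input plates were SC-Leu and selection plates were SC-Leu-His + 0.5 mM 3-AT, each for four days, and the log2 calculation used a pseudocount of 1 where a variant was absent.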

The next assay has as its target PUM1 PUF domain R8-GWN (Homo sapiens, UniProt Q14671 828-1176, N1122G;Y1123W;Q1126N). The method in brief:
as §1

The target of another assay is PUM1 PUF domain R7-RSK (Homo sapiens, UniProt Q14671 828-1176, S1079R;N1080S;E1083K). In outline:
as §1

The target of the next assay is PUM1 PUF domain R3-SPF (Homo sapiens, UniProt Q14671 828-1176, C935S;R936P;Q939F). In outline: as §1
The target in the next assay is T1, PUM1 PUF domain R6-RYR (Homo sapiens, UniProt Q14671 828-1176, N1043R;Q1047R).
T1 sequence: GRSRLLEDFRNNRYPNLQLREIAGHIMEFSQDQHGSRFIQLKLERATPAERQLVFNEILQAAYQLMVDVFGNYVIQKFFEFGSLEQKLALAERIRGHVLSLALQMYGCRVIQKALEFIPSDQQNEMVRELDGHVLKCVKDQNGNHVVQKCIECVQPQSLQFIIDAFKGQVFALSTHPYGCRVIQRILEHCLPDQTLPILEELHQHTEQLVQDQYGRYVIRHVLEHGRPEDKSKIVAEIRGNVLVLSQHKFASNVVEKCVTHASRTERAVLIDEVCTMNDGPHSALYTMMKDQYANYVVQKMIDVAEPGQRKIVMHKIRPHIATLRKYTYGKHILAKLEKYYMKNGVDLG
The method in brief:
as §1

The next assay deals with PUM1 PUF domain R3-PWS (Homo sapiens, UniProt Q14671 828-1176, C935P;R936W;Q939S). In outline: as §1
Another assay deals with PUM1 PUF domain R5-RMW (Homo sapiens, UniProt Q14671 828-1176, C1007R;R1008M;Q1011W). The method in brief: as §1
Another assay addresses PUM1 PUF domain R5-SAG (Homo sapiens, UniProt Q14671 828-1176, C1007S;R1008A;Q1011G). In outline:
as §1

The target of another assay is PUM1 PUF domain R1-TLR (Homo sapiens, UniProt Q14671 828-1176, S863T;R864L;Q867R). The method in brief:
as §1

The target of another assay is PUM1 PUF domain R1-YCR (Homo sapiens, UniProt Q14671 828-1176, S863Y;R864C;Q867R). The method in brief:
as §1

This note sets out measurements from publication PMC8384837, “Expanding the binding specificity for RNA recognition by a PUF domain”.

For “GGCUAGAACUAGUGGAUCCCCCGGCGCCCGGCGGCUCGAGCCCGGGUAAGCGUAAAUAGUCUGCAUGCCGCCGGGCGCCAUGCCUGCAGGUCGACUCUAGAAAACAUG”, the values for the binding signal with PUM1 PUF domain R8-WWR and with PUM1 PUF domain R8-GWN were 4.84 log2 enrichment (interaction score) and 5.24 log2 enrichment (interaction score), respectively.

Turning to “GGCUAGAACUAGUGGAUCCCCCGGCGCCCGGCGGCUCGAGCCCGGGUAAGUUUAAAUAGUCUGCAUGCCGCCGGGCGCCAUGCCUGCAGGUCGACUCUAGAAAACAUG”, the binding signal with PUM1 PUF domain R7-RSK was 3.42 log2 enrichment (interaction score).

Regarding “GGCUAGAACUAGUGGAUCCCCCGGCGCCCGGCGGCUCGAGCCCGGGUAAGUGUAAAUAGUCUGCAUGCCGCCGGGCGCCAUGCCUGCAGGUCGACUCUAGAAAACAUG”, the binding signal with PUM1 PUF domain R8-WWR was 4.62 log2 enrichment (interaction score); with PUM1 PUF domain R3-SPF, 4.55 log2 enrichment (interaction score); with PUM1 PUF domain R8-GWN it was 3.4 log2 enrichment (interaction score); with PUM1 PUF domain R6-RYR it was 3.26 log2 enrichment (interaction score); with PUM1 PUF domain R3-PWS it was 4.23 log2 enrichment (interaction score).

For “GGCUAGAACUAGUGGAUCCCCCGGCGCCCGGCGGCUCGAGCCCGGGUAAGUGUCAAUAGUCUGCAUGCCGCCGGGCGCCAUGCCUGCAGGUCGACUCUAGAAAACAUG”, the binding signal with PUM1 PUF domain R5-RMW is 3.01 log2 enrichment (interaction score).

As to “GGCUAGAACUAGUGGAUCCCCCGGCGCCCGGCGGCUCGAGCCCGGGUAAGUGUGAAUAGUCUGCAUGCCGCCGGGCGCCAUGCCUGCAGGUCGACUCUAGAAAACAUG”, the binding signal in the assay with PUM1 PUF domain R5-SAG was 3.06 log2 enrichment (interaction score).

For the sequence “GGCUAGAACUAGUGGAUCCCCCGGCGCCCGGCGGCUCGAGCCCGGGUAAGUCUAAAUAGUCUGCAUGCCGCCGGGCGCCAUGCCUGCAGGUCGACUCUAGAAAACAUG”, in the assay with PUM1 PUF domain R7-RSK, the binding signal is 3.84 log2 enrichment (interaction score).

As to “GGCUAGAACUAGUGGAUCCCCCGGCGCCCGGCGGCUCGAGCCCGGGUAAGUGUUAAUAGUCUGCAUGCCGCCGGGCGCCAUGCCUGCAGGUCGACUCUAGAAAACAUG”, the binding signal in the assay with PUM1 PUF domain R5-RMW is 0.73 log2 enrichment (interaction score).

In the case of “GGCUAGAACUAGUGGAUCCCCCGGCGCCCGGCGGCUCGAGCCCGGGUAAGUGUAAAUUGUCUGCAUGCCGCCGGGCGCCAUGCCUGCAGGUCGACUCUAGAAAACAUG”, the binding signal with PUM1 PUF domain R1-TLR was 1.83 log2 enrichment (interaction score); with PUM1 PUF domain R1-YCR, 7.79 log2 enrichment (interaction score).

For the sequence “GGCUAGAACUAGUGGAUCCCCCGGCGCCCGGCGGCUCGAGCCCGGGUAAGUGUAAAUCGUCUGCAUGCCGCCGGGCGCCAUGCCUGCAGGUCGACUCUAGAAAACAUG”, the binding signal is 4.21 log2 enrichment (interaction score) in the assay with PUM1 PUF domain R1-TLR and 7.03 log2 enrichment (interaction score) in the assay with PUM1 PUF domain R1-YCR.

Regarding “GGCUAGAACUAGUGGAUCCCCCGGCGCCCGGCGGCUCGAGCCCGGGUAAGUGUAAUUAGUCUGCAUGCCGCCGGGCGCCAUGCCUGCAGGUCGACUCUAGAAAACAUG”, the binding signal is 2.3 log2 enrichment (interaction score) with PUM1 PUF domain R3-SPF and 1.88 log2 enrichment (interaction score) in the assay with PUM1 PUF domain R3-PWS.

For “GGCUAGAACUAGUGGAUCCCCCGGCGCCCGGCGGCUCGAGCCCGGGUAAGUGAAAAUAGUCUGCAUGCCGCCGGGCGCCAUGCCUGCAGGUCGACUCUAGAAAACAUG”, in the assay with PUM1 PUF domain R6-RYR, the binding signal was 1.38 log2 enrichment (interaction score).
